Measurements: PMC7862700, “An all-to-all approach to the identification of sequence-specific readers for epigenetic DNA modifications on cytosine”

Experiments:
Experiment in all cases: DAPPL (digital affinity profiling via proximity ligation, sequencing); 10 mM Tris-HCl pH 7.5, 50 mM NaCl, 1 mM DTT, 4% glycerol, room temperature, 30 min; GST-TFs on glutathione beads, 16-mer random dsDNA library, 0.1% formaldehyde crosslink after washing; high values mean tight binding
Conditions in all cases: protein: recombinant; tags: N-terminal GST; dsDNA, one strand shown
FEV = target: T1, FEV (Homo sapiens, UniProt Q99581 1-238)
T1 sequence: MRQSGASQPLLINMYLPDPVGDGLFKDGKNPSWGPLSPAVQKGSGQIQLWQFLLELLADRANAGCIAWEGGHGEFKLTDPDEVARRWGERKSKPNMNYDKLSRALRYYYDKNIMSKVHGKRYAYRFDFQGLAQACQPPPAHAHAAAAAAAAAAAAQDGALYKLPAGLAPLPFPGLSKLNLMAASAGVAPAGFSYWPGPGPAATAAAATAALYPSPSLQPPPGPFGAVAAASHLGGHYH
In short: (§1)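 Binding signal is given per hexamer as its read frequency for a factor divided by its frequency in the tag-only sample. GST-fused human transcription factors were expressed in yeast, captured on glutathione beads, barcoded with DNA and pooled with that sample, then incubated with 200 nmole of a 16-mer random double-stranded DNA library in Tris/NaCl/DTT/glycerol buffer for 30 min at room temperature. The pools were then washed, crosslinked, proximity-ligated, amplified by PCR and sequenced on an Illumina NextSeq500.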

ETV5 = ETV5 (Homo sapiens, UniProt P41161 1-510)
ETV5, sequence (P41161 whole entry): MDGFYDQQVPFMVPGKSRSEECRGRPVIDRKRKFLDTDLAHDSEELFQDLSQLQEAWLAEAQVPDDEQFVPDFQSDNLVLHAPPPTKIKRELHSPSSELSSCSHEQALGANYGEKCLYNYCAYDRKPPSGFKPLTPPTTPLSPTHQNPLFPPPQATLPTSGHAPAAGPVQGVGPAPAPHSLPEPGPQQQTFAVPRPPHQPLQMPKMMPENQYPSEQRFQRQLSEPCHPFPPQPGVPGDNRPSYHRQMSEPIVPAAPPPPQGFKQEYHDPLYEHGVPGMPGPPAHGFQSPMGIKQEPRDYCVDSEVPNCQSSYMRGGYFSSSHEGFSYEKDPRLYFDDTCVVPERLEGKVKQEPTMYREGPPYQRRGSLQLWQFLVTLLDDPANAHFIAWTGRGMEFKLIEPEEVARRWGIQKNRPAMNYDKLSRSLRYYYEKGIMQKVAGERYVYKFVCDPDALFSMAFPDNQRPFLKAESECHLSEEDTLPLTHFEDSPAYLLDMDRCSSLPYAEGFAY
In short: as §1

SPIC = target: T2, SPIC (Homo sapiens, UniProt Q8N5J4 1-248)
T2 sequence: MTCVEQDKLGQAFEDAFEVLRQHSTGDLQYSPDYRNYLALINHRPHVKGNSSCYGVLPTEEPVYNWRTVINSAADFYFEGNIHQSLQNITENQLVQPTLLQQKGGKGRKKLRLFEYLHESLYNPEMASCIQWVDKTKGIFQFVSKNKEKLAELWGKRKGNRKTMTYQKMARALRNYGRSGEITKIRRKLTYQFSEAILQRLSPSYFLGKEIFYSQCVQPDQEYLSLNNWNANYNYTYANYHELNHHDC
In short: as §1

ELF4 = ELF4 (Homo sapiens, UniProt Q99607 1-663)
ELF4, sequence (Q99607 whole entry): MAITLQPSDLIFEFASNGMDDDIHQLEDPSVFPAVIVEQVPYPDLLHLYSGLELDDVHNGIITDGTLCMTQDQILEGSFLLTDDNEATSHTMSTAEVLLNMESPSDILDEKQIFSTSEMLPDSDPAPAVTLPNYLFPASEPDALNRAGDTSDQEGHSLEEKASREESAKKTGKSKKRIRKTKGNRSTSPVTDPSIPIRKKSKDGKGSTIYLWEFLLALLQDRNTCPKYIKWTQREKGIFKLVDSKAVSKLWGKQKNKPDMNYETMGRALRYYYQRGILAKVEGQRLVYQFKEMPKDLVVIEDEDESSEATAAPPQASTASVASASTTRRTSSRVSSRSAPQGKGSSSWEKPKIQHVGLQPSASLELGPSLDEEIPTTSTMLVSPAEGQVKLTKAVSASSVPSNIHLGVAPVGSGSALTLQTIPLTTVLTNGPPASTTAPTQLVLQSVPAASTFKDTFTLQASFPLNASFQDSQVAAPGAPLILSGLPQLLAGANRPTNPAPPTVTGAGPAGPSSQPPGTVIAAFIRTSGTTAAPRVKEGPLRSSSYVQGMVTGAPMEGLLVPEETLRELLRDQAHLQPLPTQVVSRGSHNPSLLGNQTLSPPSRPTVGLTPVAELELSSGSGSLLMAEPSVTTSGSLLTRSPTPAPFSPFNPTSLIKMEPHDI
In short: as §1

ELK4 = target: T3, ELK4 (Homo sapiens, UniProt P28324-2 1-405)
T3 sequence: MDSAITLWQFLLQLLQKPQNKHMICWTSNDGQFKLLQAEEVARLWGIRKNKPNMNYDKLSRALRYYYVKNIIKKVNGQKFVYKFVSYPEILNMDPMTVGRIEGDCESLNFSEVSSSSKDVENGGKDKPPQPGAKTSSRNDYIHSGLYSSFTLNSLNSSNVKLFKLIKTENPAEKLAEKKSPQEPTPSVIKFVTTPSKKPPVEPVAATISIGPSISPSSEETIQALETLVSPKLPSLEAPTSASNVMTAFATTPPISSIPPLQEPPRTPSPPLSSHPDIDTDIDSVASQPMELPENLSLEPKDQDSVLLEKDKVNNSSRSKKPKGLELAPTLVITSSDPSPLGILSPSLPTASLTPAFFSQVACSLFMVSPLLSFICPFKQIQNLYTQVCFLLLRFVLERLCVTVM
In short: as §1

ETV2 = target: T4, ETV2 (Homo sapiens, UniProt O00321 1-342)
T4 sequence: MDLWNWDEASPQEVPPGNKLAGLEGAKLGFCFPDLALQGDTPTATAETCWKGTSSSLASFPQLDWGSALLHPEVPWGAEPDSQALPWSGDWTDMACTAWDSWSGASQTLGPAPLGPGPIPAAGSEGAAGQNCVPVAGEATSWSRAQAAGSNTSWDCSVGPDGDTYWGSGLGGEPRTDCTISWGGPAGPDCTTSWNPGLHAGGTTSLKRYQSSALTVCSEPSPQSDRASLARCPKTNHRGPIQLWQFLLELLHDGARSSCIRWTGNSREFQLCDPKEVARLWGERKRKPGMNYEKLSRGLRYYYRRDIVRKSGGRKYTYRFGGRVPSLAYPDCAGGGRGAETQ
In short: as §1

ELF3 = target: T5, ELF3 (Homo sapiens, UniProt P78545 1-371)
T5 sequence: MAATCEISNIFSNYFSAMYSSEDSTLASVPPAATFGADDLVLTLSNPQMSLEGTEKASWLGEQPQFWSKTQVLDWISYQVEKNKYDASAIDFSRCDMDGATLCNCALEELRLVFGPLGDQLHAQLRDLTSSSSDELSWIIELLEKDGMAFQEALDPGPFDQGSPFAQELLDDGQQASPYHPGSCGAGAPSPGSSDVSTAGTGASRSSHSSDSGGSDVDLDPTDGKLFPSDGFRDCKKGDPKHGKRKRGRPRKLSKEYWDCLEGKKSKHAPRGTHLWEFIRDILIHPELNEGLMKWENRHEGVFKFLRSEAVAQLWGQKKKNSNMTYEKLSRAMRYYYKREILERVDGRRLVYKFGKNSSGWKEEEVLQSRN
In short: as §1

ETV1 = ETV1 (Homo sapiens, UniProt P50549 1-477)
ETV1, sequence (P50549 whole entry): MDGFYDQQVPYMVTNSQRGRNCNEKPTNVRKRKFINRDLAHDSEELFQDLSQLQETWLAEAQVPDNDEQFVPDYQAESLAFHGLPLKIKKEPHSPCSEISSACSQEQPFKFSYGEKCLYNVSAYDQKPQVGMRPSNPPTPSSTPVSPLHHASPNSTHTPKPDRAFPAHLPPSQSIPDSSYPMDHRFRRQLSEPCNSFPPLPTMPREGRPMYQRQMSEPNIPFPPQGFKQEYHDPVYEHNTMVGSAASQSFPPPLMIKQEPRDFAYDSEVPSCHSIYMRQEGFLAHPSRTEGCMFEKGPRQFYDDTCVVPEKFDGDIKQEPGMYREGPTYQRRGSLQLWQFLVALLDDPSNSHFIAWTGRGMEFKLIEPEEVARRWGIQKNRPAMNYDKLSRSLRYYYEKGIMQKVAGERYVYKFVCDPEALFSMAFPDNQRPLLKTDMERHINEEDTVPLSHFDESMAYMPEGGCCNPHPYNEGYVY
In short: as §1

ERF = target: T6, ERF (Homo sapiens, UniProt P50548 1-548)
T6 sequence: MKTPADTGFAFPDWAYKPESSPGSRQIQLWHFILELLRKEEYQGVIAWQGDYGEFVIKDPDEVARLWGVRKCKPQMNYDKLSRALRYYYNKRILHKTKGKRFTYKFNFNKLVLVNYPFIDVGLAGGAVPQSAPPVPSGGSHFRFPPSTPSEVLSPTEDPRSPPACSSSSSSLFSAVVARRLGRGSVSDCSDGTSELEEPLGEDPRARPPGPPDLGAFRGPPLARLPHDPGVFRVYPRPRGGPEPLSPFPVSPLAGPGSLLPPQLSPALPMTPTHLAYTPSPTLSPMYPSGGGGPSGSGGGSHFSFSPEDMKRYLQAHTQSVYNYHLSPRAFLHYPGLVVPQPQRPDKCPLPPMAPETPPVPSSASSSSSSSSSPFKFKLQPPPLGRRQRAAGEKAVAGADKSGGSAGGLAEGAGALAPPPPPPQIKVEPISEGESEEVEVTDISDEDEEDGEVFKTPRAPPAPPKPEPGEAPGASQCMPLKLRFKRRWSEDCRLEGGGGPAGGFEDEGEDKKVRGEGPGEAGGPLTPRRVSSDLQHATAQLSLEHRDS
In short: as §1

ETV3L = target: T7, ETV3L (Homo sapiens, UniProt Q6ZN32 1-361)
T7 sequence: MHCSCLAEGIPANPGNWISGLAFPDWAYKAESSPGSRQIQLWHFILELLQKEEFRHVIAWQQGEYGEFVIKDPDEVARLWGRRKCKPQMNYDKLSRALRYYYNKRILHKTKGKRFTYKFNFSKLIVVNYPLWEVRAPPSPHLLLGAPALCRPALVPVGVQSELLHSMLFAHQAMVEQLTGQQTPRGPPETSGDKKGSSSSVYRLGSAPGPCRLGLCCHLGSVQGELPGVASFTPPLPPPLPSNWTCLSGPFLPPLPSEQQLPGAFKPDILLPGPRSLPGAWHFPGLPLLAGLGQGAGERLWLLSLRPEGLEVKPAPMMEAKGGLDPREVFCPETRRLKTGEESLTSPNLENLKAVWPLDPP
In short: as §1

ETS2 = target: T8, ETS2 (Homo sapiens, UniProt P15036 1-469)
T8 sequence: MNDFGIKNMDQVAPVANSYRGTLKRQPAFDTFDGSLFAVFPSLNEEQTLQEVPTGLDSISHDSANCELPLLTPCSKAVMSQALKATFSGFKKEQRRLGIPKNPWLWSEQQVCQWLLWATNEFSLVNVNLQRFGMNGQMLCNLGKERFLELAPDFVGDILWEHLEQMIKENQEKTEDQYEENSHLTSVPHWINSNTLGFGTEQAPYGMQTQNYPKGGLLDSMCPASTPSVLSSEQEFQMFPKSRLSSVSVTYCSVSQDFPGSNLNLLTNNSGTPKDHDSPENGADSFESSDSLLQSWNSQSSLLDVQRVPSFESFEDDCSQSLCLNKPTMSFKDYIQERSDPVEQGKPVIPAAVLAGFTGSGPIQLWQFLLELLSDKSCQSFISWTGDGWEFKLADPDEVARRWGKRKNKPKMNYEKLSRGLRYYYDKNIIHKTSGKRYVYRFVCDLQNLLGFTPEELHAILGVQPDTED
In short: as §1

SPDEF = target: T9, SPDEF (Homo sapiens, UniProt O95238 1-335)
T9 sequence: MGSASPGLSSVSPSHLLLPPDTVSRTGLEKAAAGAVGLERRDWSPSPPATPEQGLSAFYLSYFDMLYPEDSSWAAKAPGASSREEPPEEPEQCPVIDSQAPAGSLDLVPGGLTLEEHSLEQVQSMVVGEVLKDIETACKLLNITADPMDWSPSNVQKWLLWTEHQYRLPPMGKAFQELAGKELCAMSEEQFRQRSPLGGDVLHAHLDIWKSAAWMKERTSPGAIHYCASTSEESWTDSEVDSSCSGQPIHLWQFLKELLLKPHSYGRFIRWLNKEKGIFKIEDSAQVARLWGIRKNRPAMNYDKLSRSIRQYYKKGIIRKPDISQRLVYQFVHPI
In short: as §1

ETV7 = target: T10, ETV7 (Homo sapiens, UniProt Q9Y603 1-341)
T10 sequence: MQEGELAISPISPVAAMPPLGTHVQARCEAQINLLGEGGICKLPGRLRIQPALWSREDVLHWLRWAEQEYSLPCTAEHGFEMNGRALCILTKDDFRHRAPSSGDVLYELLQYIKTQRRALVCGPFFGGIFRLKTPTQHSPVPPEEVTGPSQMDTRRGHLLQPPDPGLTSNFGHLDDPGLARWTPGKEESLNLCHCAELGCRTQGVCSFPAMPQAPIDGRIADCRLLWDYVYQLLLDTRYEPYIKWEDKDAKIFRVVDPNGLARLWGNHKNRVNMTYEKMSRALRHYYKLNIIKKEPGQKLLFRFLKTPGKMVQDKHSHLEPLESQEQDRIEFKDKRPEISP
In short: as §1

ELF5 = target: T11, ELF5 (Homo sapiens, UniProt Q9UKW6-2 1-255)
T11 sequence: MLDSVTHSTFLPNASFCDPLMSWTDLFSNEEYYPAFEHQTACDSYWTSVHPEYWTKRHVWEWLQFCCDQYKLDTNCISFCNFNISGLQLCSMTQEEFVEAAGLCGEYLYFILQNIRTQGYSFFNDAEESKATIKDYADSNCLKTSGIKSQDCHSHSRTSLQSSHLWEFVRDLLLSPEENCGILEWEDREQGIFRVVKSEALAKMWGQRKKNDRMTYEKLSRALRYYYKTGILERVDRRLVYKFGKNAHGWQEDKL
In short: as §1

ETV3 = target: T12, ETV3 (Homo sapiens, UniProt P41162-2 1-143)
T12 sequence: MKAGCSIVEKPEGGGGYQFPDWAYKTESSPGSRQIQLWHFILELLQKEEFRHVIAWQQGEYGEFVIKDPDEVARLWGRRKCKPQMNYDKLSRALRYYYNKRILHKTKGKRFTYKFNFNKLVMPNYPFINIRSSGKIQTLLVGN
In short: as §1

ETV6 = ETV6 (Homo sapiens, UniProt P41212 1-452)
ETV6, sequence (P41212 whole entry): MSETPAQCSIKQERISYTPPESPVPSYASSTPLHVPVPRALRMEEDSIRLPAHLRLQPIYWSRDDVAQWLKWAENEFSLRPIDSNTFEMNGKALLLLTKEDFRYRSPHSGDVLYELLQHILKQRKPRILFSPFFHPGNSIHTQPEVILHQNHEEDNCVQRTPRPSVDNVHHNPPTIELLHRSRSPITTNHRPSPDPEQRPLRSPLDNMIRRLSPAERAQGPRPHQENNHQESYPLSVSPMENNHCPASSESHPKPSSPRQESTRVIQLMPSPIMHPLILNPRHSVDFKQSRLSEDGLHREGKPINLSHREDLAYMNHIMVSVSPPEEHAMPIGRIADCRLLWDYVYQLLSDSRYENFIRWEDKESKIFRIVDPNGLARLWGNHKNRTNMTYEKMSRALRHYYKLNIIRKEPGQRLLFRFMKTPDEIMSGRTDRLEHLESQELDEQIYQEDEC
In short: as §1

Sequence	binding signal (FEV)	binding signal (ETV5)	binding signal (SPIC)	binding signal (ELF4)	binding signal (ELK4)	binding signal (ETV2)	binding signal (ELF3)	binding signal (ETV1)	binding signal (ERF)	binding signal (ETV3L)	binding signal (ETS2)	binding signal (SPDEF)	binding signal (ETV7)	binding signal (ELF5)	binding signal (ETV3)	binding signal (ETV6)
CACCCC	1.22 fold enrichment (6-mer frequency, TF over GST control)	1.18 fold enrichment (6-mer frequency, TF over GST control)	1.41 fold enrichment (6-mer frequency, TF over GST control)	1.18 fold enrichment (6-mer frequency, TF over GST control)	1.47 fold enrichment (6-mer frequency, TF over GST control)	1.13 fold enrichment (6-mer frequency, TF over GST control)	1.11 fold enrichment (6-mer frequency, TF over GST control)	1.28 fold enrichment (6-mer frequency, TF over GST control)	1.36 fold enrichment (6-mer frequency, TF over GST control)	1.34 fold enrichment (6-mer frequency, TF over GST control)	1.22 fold enrichment (6-mer frequency, TF over GST control)	1.24 fold enrichment (6-mer frequency, TF over GST control)	1.11 fold enrichment (6-mer frequency, TF over GST control)	1.16 fold enrichment (6-mer frequency, TF over GST control)	1.27 fold enrichment (6-mer frequency, TF over GST control)	1.14 fold enrichment (6-mer frequency, TF over GST control)
CAATGC	1.16 fold enrichment (6-mer frequency, TF over GST control)	1.22 fold enrichment (6-mer frequency, TF over GST control)	1.12 fold enrichment (6-mer frequency, TF over GST control)	1.3 fold enrichment (6-mer frequency, TF over GST control)	1.21 fold enrichment (6-mer frequency, TF over GST control)	1.21 fold enrichment (6-mer frequency, TF over GST control)	1.22 fold enrichment (6-mer frequency, TF over GST control)	1.12 fold enrichment (6-mer frequency, TF over GST control)	1.08 fold enrichment (6-mer frequency, TF over GST control)	1.15 fold enrichment (6-mer frequency, TF over GST control)	1.15 fold enrichment (6-mer frequency, TF over GST control)	1.2 fold enrichment (6-mer frequency, TF over GST control)	1.24 fold enrichment (6-mer frequency, TF over GST control)	1.13 fold enrichment (6-mer frequency, TF over GST control)	1.2 fold enrichment (6-mer frequency, TF over GST control)	1.24 fold enrichment (6-mer frequency, TF over GST control)
CTGCGT	1.07 fold enrichment (6-mer frequency, TF over GST control)	1.09 fold enrichment (6-mer frequency, TF over GST control)	1.31 fold enrichment (6-mer frequency, TF over GST control)	1.09 fold enrichment (6-mer frequency, TF over GST control)	1.3 fold enrichment (6-mer frequency, TF over GST control)	1.09 fold enrichment (6-mer frequency, TF over GST control)	1.07 fold enrichment (6-mer frequency, TF over GST control)	1.11 fold enrichment (6-mer frequency, TF over GST control)	1.13 fold enrichment (6-mer frequency, TF over GST control)	1.16 fold enrichment (6-mer frequency, TF over GST control)	1.15 fold enrichment (6-mer frequency, TF over GST control)	1.2 fold enrichment (6-mer frequency, TF over GST control)	1.23 fold enrichment (6-mer frequency, TF over GST control)	1.11 fold enrichment (6-mer frequency, TF over GST control)	1.13 fold enrichment (6-mer frequency, TF over GST control)	1.02 fold enrichment (6-mer frequency, TF over GST control)
